The text below walks through data of PubChem BioAssay.

The structures appear in SMILES notation. Active and inactive are the calls of the source.

A short description of assay [1]: optical density shifts of acrAB sulA E. coli – strain DRC41, OD650, 48 h, E. coli filamentation inducer project, primary screen (AID 1152).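 Also: E. coli MC1000 strain DRC41 lacking acrAB efflux pump and sulA.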 The note with it: higher = more signal, called active from +8 up or from −8 down.
Assay [2] can be described thus: probe aLefty1 binding on compound microarray – biochemical, small-molecule microarray, 635/667 nm fluorescence, primary screen (AID 1153).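 Also: score merges spot fluorescence with signal-to-noise ratio from the scanned slide images.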 To be noted: higher = more signal.
Assay [3] in a line: plasmodial surface anion channel blockers, osmotic lysis – cell-based, P. falciparum Indochina, OD700, 1 h, primary screen (AID 1154). The note with it: P. falciparum Indochina infected RBC osmotic lysis, higher = more signal, called active from +8 up or from −8 down.
A short description of assay [4]: plasmodial surface anion channel blockers, osmotic lysis – cell-based, P. falciparum Indochina, OD700, 2 h, primary screen (AID 1155).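 Also: lysis reports solute entry through the parasite surface anion channel PSAC.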 The note with it: P. falciparum Indochina infected erythrocytes, higher = more signal, called active from +8 up or from −8 down.
A short description of assay [5]: changes in parasitized red cell lysis, either direction – P. falciparum Indochina, OD700, 3 h, PSAC antagonist project, primary screen (AID 1156). The note with it: P. falciparum-infected erythrocytes, osmotic lysis, higher = more signal, called active from +8 up or from −8 down.
A short description of assay [6]: plasmodial surface anion channel blockers, osmotic lysis – cell-based, P. falciparum Indochina, OD700, 18 h, primary screen (AID 1157). The note with it: P. falciparum Indochina infected erythrocytes, osmotic lysis OD700, 18 h; higher = more signal, called active from +8 up or from −8 down.
Assay [7] can be described thus: S6 kinase pathway phospho-S6 level changes – cell-based, A549, cytoblot, luminescence, serum-stimulated, primary screen (AID 1158).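 Also: serum-stimulated A549 lung adenocarcinoma cells; signal is phosphorylated S6 detected by cytoblot immunostaining with HRP secondary.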 The note with it: 5 h, higher = more signal.
For assay [8], the target named is NADPH oxidase 2 (Homo sapiens) (UniProt P04839). As to the kind of experiment: compounds shifting NOX2 Amplex Red fluorescence – cell-based, HEK293-NOX2, PMA-stimulated, NOX inhibitor project, primary screen (AID 1159). Also: test concentration not given here. The note with it: 45 min, higher = more signal, called active from +8 up or from −8 down.
Sequence of NADPH oxidase 2 (Homo sapiens) (P04839 whole entry, looked up): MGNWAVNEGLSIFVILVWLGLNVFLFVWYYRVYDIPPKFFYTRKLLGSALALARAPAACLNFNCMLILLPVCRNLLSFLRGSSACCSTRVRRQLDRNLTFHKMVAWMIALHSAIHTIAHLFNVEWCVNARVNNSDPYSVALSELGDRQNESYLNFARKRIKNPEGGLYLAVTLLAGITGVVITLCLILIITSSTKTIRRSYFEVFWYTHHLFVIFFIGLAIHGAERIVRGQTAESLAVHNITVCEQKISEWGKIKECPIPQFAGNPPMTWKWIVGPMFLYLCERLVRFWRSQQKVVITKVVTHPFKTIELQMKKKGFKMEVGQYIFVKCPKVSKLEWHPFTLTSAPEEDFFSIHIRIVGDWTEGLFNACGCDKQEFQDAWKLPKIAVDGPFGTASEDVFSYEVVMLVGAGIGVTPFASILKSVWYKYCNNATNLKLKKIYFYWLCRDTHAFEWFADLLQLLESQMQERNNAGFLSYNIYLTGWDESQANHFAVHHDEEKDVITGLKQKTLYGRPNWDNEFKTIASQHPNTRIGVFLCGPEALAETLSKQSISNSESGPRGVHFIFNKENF
The target in assay [9] is NADPH oxidase 4 (Homo sapiens) (UniProt Q9NPH5). As to the kind of experiment: compounds shifting NOX4 Amplex Red fluorescence – cell-based, HEK293-NOX4, tetracycline-induced, NOX inhibitor project, primary screen (AID 1160). To be noted: HEK293-NOX4, Amplex Red H2O2 fluorescence, 45 min; higher = more signal, called active from +8 up or from −8 down.
Sequence of NADPH oxidase 4 (Homo sapiens) (Q9NPH5 whole entry, looked up): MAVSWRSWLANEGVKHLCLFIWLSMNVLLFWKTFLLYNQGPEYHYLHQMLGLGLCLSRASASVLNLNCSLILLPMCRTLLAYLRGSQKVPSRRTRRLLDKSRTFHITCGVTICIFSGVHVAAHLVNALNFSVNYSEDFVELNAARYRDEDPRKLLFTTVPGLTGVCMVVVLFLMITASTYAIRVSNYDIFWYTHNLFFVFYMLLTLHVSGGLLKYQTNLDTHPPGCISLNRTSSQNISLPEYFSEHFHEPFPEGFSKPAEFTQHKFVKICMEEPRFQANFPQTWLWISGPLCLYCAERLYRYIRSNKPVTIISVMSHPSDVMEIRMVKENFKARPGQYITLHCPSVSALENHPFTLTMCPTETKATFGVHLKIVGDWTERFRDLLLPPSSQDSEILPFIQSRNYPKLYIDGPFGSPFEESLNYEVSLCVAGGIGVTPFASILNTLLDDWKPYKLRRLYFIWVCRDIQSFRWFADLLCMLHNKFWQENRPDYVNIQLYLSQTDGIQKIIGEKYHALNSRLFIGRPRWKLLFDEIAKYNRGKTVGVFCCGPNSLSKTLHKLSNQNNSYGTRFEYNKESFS
Assay [10] has as its target NADPH oxidase 5 (Homo sapiens) (UniProt Q96PH1). As to the kind of experiment: compounds shifting NOX5 Amplex Red fluorescence – cell-based, HEK293-NOX5, NOX inhibitor project, primary screen (AID 1161). To be noted: HEK293-NOX5, ionomycin, 45 min, higher = more signal.

Sequence of NADPH oxidase 5 (Homo sapiens) (Q96PH1 whole entry, looked up): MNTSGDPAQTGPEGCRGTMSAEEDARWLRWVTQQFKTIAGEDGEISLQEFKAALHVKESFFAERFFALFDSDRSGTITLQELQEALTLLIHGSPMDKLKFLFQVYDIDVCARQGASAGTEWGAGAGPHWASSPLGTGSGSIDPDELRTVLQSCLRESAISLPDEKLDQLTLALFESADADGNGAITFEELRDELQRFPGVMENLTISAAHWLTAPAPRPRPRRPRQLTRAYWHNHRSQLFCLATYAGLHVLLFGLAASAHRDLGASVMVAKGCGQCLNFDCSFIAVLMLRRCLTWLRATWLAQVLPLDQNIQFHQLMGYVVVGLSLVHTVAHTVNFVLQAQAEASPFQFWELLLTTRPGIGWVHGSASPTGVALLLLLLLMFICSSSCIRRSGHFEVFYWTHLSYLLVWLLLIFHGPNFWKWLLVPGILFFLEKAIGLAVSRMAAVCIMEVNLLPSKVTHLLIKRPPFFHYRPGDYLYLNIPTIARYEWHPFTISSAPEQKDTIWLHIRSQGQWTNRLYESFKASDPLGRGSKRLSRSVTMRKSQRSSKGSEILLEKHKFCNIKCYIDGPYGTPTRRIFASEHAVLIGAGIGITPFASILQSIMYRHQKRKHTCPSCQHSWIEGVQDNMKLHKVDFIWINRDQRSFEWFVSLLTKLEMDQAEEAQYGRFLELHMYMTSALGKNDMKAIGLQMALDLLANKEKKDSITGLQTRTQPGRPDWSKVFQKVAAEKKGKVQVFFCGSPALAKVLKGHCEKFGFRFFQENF

As for `COCCCNC(=O)[C@@]1(Cc2ccccc2CN=[N+]=[N-])N=C(c2ccc(OCCCO)cc2)O[C@H]1c1ccccc1`, the z-score in assay [1] is -0.314 (inactive); in [3], 17.1 (active); in assay [4] it was 2.76 (inactive); in assay [5], 0.697 (inactive); in [6] it was 1.16 (inactive); in assay [7], 0.146. Besides, the z-score in assay [8] was -1.79 (inactive); in [9] it was -0.298 (inactive); in [10], -1.54. Further, the composite z-score in assay [2] is 0.197.
Turning to `C=CCC(OC(C)=O)[C@@H]1[C@@H](N(Cc2ccc(-c3cccc(C(F)(F)F)c3)o2)C(=O)c2ccc(C)cc2)c2cc(OCCCO)ccc2N1C(=O)c1ccc2ccccc2c1` (stereo not given in full), the z-score in [1] was 1.86 (inactive); in [3], 2.37 (inactive); in assay [4] it was -0.0931 (inactive); in [5], 0.0854 (inactive); in assay [6], -0.109 (inactive); in assay [7], -0.494. Besides, the z-score in [8] is -0.401 (inactive); in assay [9] it was 0.713 (inactive); in assay [10], 1.79. Also, the composite z-score in assay [2] was -0.147.
Consider `O=C1OCC=C[C@H]2OC34C=CCN(Cn5nnc6ccccc65)C(=O)[C@H]3N(CCCO)C(=O)[C@@H]4[C@@H]12` (stereo not given in full), for which the z-score in [1] was 1.54 (inactive); in [3] it was 0.243 (inactive); in [4], -1.01 (inactive); in [5] it was 1.24 (inactive); in [6] it was -0.602 (inactive); in assay [7], 0.277. The z-score in assay [8] is 0.847 (inactive); in [9], -1.42 (inactive); in [10], 0.1. The same compound returned a composite z-score in assay [2] of 0.0861.
`COc1ccc(C#Cc2ccc3c(c2)[C@]2(C(=O)N3)[C@H](c3ccc(O)cc3)N3[C@H](c4ccccc4)[C@H](c4ccccc4)OC(=O)[C@H]3[C@@H]2C(=O)O)cc1`: the z-score in assay [1] was 1.09 (inactive); in assay [3], -1.12 (inactive); in assay [4] it was -1.32 (inactive); in assay [5] it was -8.12 (active); in [6], -2.53 (inactive); in assay [7] it was 2.76. Also, the z-score in assay [8] was 0.397 (inactive); in [9], -2.46 (inactive); in assay [10], 0.00974. Also, the composite z-score in assay [2] came to 0.948.
`CN(C)C(=O)[C@@]1(Cc2ccccc2CN=[N+]=[N-])N=C(c2ccc(OCCCO)cc2)O[C@H]1c1ccccc1CN=[N+]=[N-]`: the z-score in assay [1] is -0.395 (inactive); in [3], 10.9 (active); in assay [4], 1.46 (inactive); in [5] it was 0.589 (inactive); in assay [6], 0.515 (inactive); in assay [7], 0.0709. Also, the z-score is -0.379 (inactive) in assay [8], 1.43 (inactive) in assay [9] and 2.09 in [10]. The same compound had a composite z-score in assay [2] of 0.315.
`COC(=O)[C@@]1(Cc2ccc(F)cc2)[C@H]2c3cc(C(=O)N4CCCC4)n(CCN4CNCC4=O)c3C[C@H]2CN1C(=O)c1ccccc1`: the z-score in assay [1] was -1.59 (inactive); in assay [3], 1.85 (inactive); in assay [4] it was 0.811 (inactive); in [5], 2.24 (inactive); in assay [6], 0.937 (inactive); in assay [7], 1. The values for the z-score in assay [8], in [9] and in assay [10] were 0.821 (inactive), -0.489 (inactive) and -5.26, respectively. In assay [2], this compound had a composite z-score of 0.497.
Turning to `Cc1cc(C)c(C(O)C2C=CC3C(=O)NC(=O)C3N2Nc2ccc(Cl)cc2Cl)c(C)c1` (stereo not given), the z-score was -2.38 (inactive) in assay [1]; 3.38 (inactive) in assay [3]; 1.18 (inactive) in [4]; -1.55 (inactive) in [5]; 0.876 (inactive) in [6]; -0.919 in assay [7]. The z-score in [8] is 0.614 (inactive); in assay [9], -4.94 (inactive); in [10] it was -1.3. Further, the composite z-score in assay [2] amounted to 0.479.
For the compound `CC=CC(O)C1C=CC2C(=O)N(c3ccccc3)C(=O)C2N1Nc1ccccc1F` (stereo not given), the z-score was -0.857 (inactive) in assay [1]; 4.36 (inactive) in [3]; 1.24 (inactive) in assay [4]; 0.164 (inactive) in assay [5]; 0.512 (inactive) in assay [6]; -0.819 in [7]. Moreover, the z-score in assay [8] was -1.11 (inactive); in assay [9], -2.88 (inactive); in assay [10], -2. Besides, the composite z-score in [2] was 0.762.
Take `C=C(COC)/C(=C/C[C@H](OC(C)=O)c1ccc(OCCO)cc1)c1cc(C(=O)OC)ccc1OC`: the z-score in assay [1] is 1.28 (inactive); in [3], 24.8 (active); in assay [4], 7.54 (inactive); in [5], 2.08 (inactive); in [6] it was 1.14 (inactive); in assay [7], 0.497. In addition, the results for the z-score in [8], in [9] and in [10] were 1.6 (inactive), 1.03 (inactive) and -1.34, respectively. The compound also showed a composite z-score in assay [2] of 0.188.
For `COc1ccc([Si](C)(C)[C@H]2[C@H](CCO)O[C@@]3(C(=O)N(Cc4cccc(N5C(=O)COc6ccccc65)c4)c4ccccc43)[C@@H]2C)cc1`, the z-score is 1.76 (inactive) in assay [1]; 2.15 (inactive) in assay [3]; 3.18 (inactive) in [4]; 1.7 (inactive) in assay [5]; 1.77 (inactive) in assay [6]; 0.805 in [7]. The figures for the z-score in assay [8], in assay [9] and in [10] were -1.26 (inactive), 1.1 (inactive) and 1.09, respectively. In assay [2], the composite z-score was 0.122.
Take `C=CCOC(=O)[C@H]1[C@@H]2C(=O)O[C@@H](c3ccccc3)[C@@H](c3ccccc3)N2[C@@H](c2ccc(OCCOC(=O)[C@@H]3C[C@@H]4C(=O)N[C@@H](CCCCNC(C)=O)C(=O)N4[C@@H]3c3ccc(O)cc3)cc2)[C@]12C(=O)Nc1ccc(I)cc12`: the z-score was -0.465 (inactive) in assay [1]; 1.33 (inactive) in [3]; 1.52 (inactive) in assay [4]; 3.07 (inactive) in assay [5]; 0.964 (inactive) in assay [6]; -0.621 in assay [7]. Besides, the z-score is 1.08 (inactive) in [8], 0.351 (inactive) in assay [9] and 2.35 in assay [10]. In assay [2], this compound registered a composite z-score of 0.471.
With `[N-]=[N+]=NCc1ccccc1C[C@@]1(C(=O)N2CCOCC2)N=C(c2ccc(OCCCO)cc2)O[C@@H]1c1ccccc1`, the z-score in assay [1] is 0.083 (inactive); in assay [3], 27 (active); in assay [4], 17.1 (active); in assay [5], 2.37 (inactive); in assay [6], 0.889 (inactive); in assay [7] it was 2.41. Also, the z-score in assay [8] is -4.45 (inactive); in assay [9], -1.12 (inactive); in assay [10], -2.14. The same compound displayed a composite z-score in assay [2] of 0.276.
